Test results as given in PubChem BioAssay AID1224921 (Broad Institute, 2016).
Hit rate of the full screen: of about 1,400 compounds, about 350 (25%) were called active. Another 2% or so got no clear call; they are omitted. How the calls were made is not given here. These entries were drawn from the full list. Results with a measured potency or affinity are listed apart.

Experiment: C. difficile growth inhibition, confirmation, 4-point retest (AID 1224921);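 further: plate controls were DMSO wells for no effect and levofloxacin 16 µg/mL wells for full effect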
Details: Clostridioides difficile clinical isolate growth, OD600, 24 h, hits give low values; at 30 µM unless noted

Max activity, inactive:
COc1cccc(C#Cc2ccc([C@H]3[C@@H](CO)N(C(=O)C4CC4)[C@H]3C#N)cc2)c1 19.6%, CO[C@@H]1CN(C)C(=O)c2cc(NC(=O)c3ccccc3)ccc2OC[C@H](C)N(C)C[C@H]1C 6.89% [at 8 µM], CO[C@@H]1CN(C)C(=O)c2cc(NS(=O)(=O)c3cn(C)cn3)ccc2OC[C@@H](C)N(Cc2cccc(Cl)c2)C[C@H]1C 31.5%, C[C@H](CO)N1C[C@H](C)[C@@H](CN(C)C(=O)NC2CCCCC2)Oc2c(NC(=O)Nc3cccc4ccccc34)cccc2C1=O 61.2%, C[C@@H]1CCCCO[C@@H](CN(C)Cc2ccc3c(c2)OCO3)[C@H](C)CN([C@H](C)CO)C(=O)c2cc(NC(=O)Nc3ccc(F)cc3)ccc2O1 18%, CCCN1C[C@@H](C)[C@H](OC)CN(C)C(=O)c2cc(NC(=O)Nc3cccc(OC)c3)ccc2OC[C@H]1C -7.34% [at 1.95 µM], CCCN1C[C@@H](C)[C@H](OC)CN(C)C(=O)c2ccc(NC(=O)Nc3c(C)noc3C)cc2OC[C@@H]1C 21.5%, CCCN1C[C@@H](C)[C@H](OC)CN(C)C(=O)c2ccc(NC(=O)CC)cc2OC[C@@H]1C 3.36%, COc1ccc(NC(=O)Nc2ccc3c(c2)[C@@H]2C[C@@H](CC(=O)NCc4ccccc4F)O[C@H](CO)[C@@H]2O3)cc1 -14.3%, C[C@@H]1CN([C@@H](C)CO)C(=O)c2cccc(NS(=O)(=O)c3ccc(Cl)cc3)c2O[C@@H]1CN(C)Cc1ccc(C(F)(F)F)cc1 20.4% [at 1.95 µM], CCCN(C)C[C@H]1OCCCC[C@H](C)Oc2ccc(NS(=O)(=O)c3c(C)noc3C)cc2C(=O)N([C@@H](C)CO)C[C@@H]1C 19% [at 8 µM], COc1ccc(CN(C)C[C@H]2OCCCC[C@@H](C)Oc3ccc(NC(=O)Nc4ccc5c(c4)OCO5)cc3C(=O)N([C@H](C)CO)C[C@H]2C)cc1 17.6%, C[C@@H]1CCCCO[C@@H](CN(C)Cc2ccc3c(c2)OCO3)[C@H](C)CN([C@@H](C)CO)C(=O)c2cc(NC(=O)Nc3ccc4c(c3)OCO4)ccc2O1 14.9%, Cc1ccc(S(=O)(=O)Nc2ccc3c(c2)C(=O)N([C@@H](C)CO)C[C@H](C)[C@@H](CN(C)Cc2ccc(Cl)c(Cl)c2)OCCCC[C@@H](C)O3)cc1 8.85%, C[C@H](CO)N1C[C@H](C)[C@@H](CN(C)Cc2ccc3c(c2)OCO3)OCCCC[C@H](C)Oc2ccc(NC(=O)Nc3ccc4c(c3)OCO4)cc2C1=O 12.4%, C[C@@H]1CN([C@@H](C)CO)C(=O)c2cc(NC(=O)Nc3ccc(F)cc3)ccc2O[C@@H](C)CCCCO[C@H]1CN(C)Cc1ccc2c(c1)OCO2 20.9%, Cc1ccc(S(=O)(=O)Nc2ccc3c(c2)C(=O)N([C@H](C)CO)C[C@@H](C)[C@H](CN(C)Cc2ccc(Cl)c(Cl)c2)OCCCC[C@H](C)O3)cc1 39% [at 1.95 µM], COc1ccc(CN(C)C[C@H]2OCCCC[C@H](C)Oc3ccc(NC(=O)Nc4ccc5c(c4)OCO5)cc3C(=O)N([C@H](C)CO)C[C@H]2C)cc1 21.6%, C[C@@H]1CN([C@@H](C)CO)C(=O)Cc2cc(NS(C)(=O)=O)ccc2O[C@H]1CN(C)Cc1ccccc1 38.5% [at 35 µM], N#C[C@H]1[C@@H](c2ccccc2)[C@@H](CO)N1S(=O)(=O)c1ccc(-c2ccccc2)cc1 40.9%, Cc1ccc(-c2cnc3c(c2)C(=O)N([C@@H](C)CO)C[C@H](C)[C@@H](CN(C)C(=O)c2ccccc2)O3)cc1 -9.22% [at 0.5 µM], CN(C)CC(=O)N[C@H]1C=C[C@H](CC(=O)NCCN2CCCCC2)O[C@@H]1CO 12.7% [at 8 µM], N#C[C@H]1[C@@H](c2ccc(-c3ccccc3)cc2)[C@@H](CO)N1C(=O)Cc1ccncc1 13.6%, CCC(=O)N[C@@H]1C=C[C@@H](CC(=O)OC)O[C@H]1CO -12.2% [at 8 µM], C[C@@H]1CN([C@H](C)CO)S(=O)(=O)c2ccc(C#CCC3CCCC3)cc2O[C@@H]1CN(C)C(=O)c1ccccn1 46.2% [at 8 µM], C[C@@H]1CN([C@H](C)CO)C(=O)c2cccc(N(C)C)c2O[C@H]1CN(C)Cc1ccc(C(F)(F)F)cc1 26.1%, CO[C@H]1CN(C)C(=O)c2ccc(NC(=O)c3ccc(F)cc3)cc2OC[C@@H](C)N(C(=O)CN(C)C)C[C@H]1C -10.6% [at 1.95 µM], C[C@@H]1CCCCO[C@H](CN(C)CC2CCCCC2)[C@@H](C)CN([C@H](C)CO)C(=O)c2cc(NC(=O)Nc3cccc4ccccc34)ccc2O1 12.9% [at 8 µM], C[C@H]1CCCCO[C@@H](CN(C)CC2CCCCC2)[C@@H](C)CN([C@@H](C)CO)C(=O)c2cc(NC(=O)Nc3cccc4ccccc34)ccc2O1 27.7% [at 8 µM], C[C@@H]1CCCCO[C@H](CN(C)CC2CCCCC2)[C@H](C)CN([C@@H](C)CO)C(=O)c2cc(NC(=O)Nc3cccc4ccccc34)ccc2O1 -10.7%, C[C@H](CO)N1C[C@H](C)[C@@H](CN(C)CC2CCCCC2)OCCCC[C@H](C)Oc2ccc(NC(=O)Nc3cccc4ccccc34)cc2C1=O 21.6%, C[C@@H]1CN([C@H](C)CO)S(=O)(=O)c2ccc(C#CCC3CCCC3)cc2O[C@H]1CN(C)C(=O)c1ccccn1 43.5%, CO[C@@H]1CN(C)C(=O)c2ccc(NC(C)=O)cc2OC[C@@H](C)N(Cc2cc(F)ccc2F)C[C@H]1C -9.54% [at 8 µM], Cc1ccc(-c2ccc3c(c2)O[C@@H](CN(C)Cc2cccnc2)[C@@H](C)CN([C@@H](C)CO)S3(=O)=O)cc1 35.1%, CN(C)C(=O)c1ccc(-c2ccc([C@@H]3[C@@H](CO)N(C(=O)C4CCCCC4)[C@H]3C#N)cc2)cc1 -13.2% [at 0.5 µM], C[C@H](CO)N1C[C@H](C)[C@H](CN(C)C(=O)Nc2ccc(C(F)(F)F)cc2)OCCCC[C@H](C)Oc2ccc(NS(=O)(=O)c3ccc(Cl)cc3)cc2C1=O 14.5%, C[C@H]1CCCCO[C@@H](CN(C)C(=O)Nc2ccc(C(F)(F)F)cc2)[C@@H](C)CN([C@@H](C)CO)C(=O)c2cc(NS(=O)(=O)c3ccc(Cl)cc3)ccc2O1 12.1%, COc1ccc(NC(=O)Nc2cccc3c2O[C@H](CN(C)C(=O)NC2CCCCC2)[C@@H](C)CN([C@H](C)CO)C3=O)cc1 -16%, CO[C@H]1CN(C)C(=O)c2cc(NS(=O)(=O)c3ccc(Cl)cc3)ccc2OC[C@@H](C)N(C(=O)NC(C)C)C[C@@H]1C 11.8%, C[C@H](O)C#Cc1ccc2c(c1)O[C@@H](CN(C)C(=O)c1ccccc1)[C@@H](C)CN([C@@H](C)CO)S2(=O)=O -12.7%, C[C@H](CO)N1C[C@H](C)[C@@H](CN(C)Cc2ccccn2)Oc2cc(C3=CCCCC3)ccc2S1(=O)=O 33.3%, C[C@@H]1CN([C@@H](C)CO)C(=O)Cc2cc(N(C)C)ccc2O[C@H]1CN(C)Cc1ccccc1 9.89%, CO[C@@H]1CN(C)C(=O)c2cc(NC(=O)NC(C)C)ccc2OC[C@H](C)N(C)C[C@@H]1C -5.88%, CCS(=O)(=O)Nc1ccc2c(c1)OC[C@H](C)NC[C@@H](C)[C@@H](OC)CN(C)C2=O 10.9%, CN(C)C(=O)c1ccc(-c2ccc([C@@H]3[C@@H](C#N)N(C(=O)C4CC4)[C@H]3CO)cc2)cc1 19.6% [at 1.95 µM], O=C(Nc1cc(F)ccc1F)N[C@H]1CC[C@H](CC(=O)N2CCc3ccccc3C2)O[C@@H]1CO -10.9% [at 8 µM], C[C@@H]1CN([C@@H](C)CO)C(=O)c2cc(NC(=O)Nc3ccc(C(F)(F)F)cc3)ccc2O[C@@H](C)CCCCO[C@@H]1CN(C)C 6.76% [at 8 µM], C[C@@H]1CN([C@@H](C)CO)C(=O)c2cc(NC(=O)CCCN(C)C)ccc2O[C@@H](C)CCCCO[C@@H]1CN(C)Cc1ccc(C(F)(F)F)cc1 -16.2% [at 1.95 µM], C[C@@H]1CN([C@@H](C)CO)C(=O)c2cc(NC(=O)Nc3ccc(C(F)(F)F)cc3)ccc2O[C@@H](C)CCCCO[C@H]1CN(C)C 31.7% [at 8 µM], C[C@H](CO)N1C[C@H](C)[C@@H](CN(C)Cc2ccc(C(F)(F)F)cc2)OCCCC[C@H](C)Oc2ccc(NC(=O)CCCN(C)C)cc2C1=O 16.3%, CCCN(C)C[C@H]1OCCCC[C@H](C)Oc2ccc(NC(=O)Nc3cccc4ccccc34)cc2C(=O)N([C@@H](C)CO)C[C@H]1C 13.8%, C[C@@H]1CN([C@@H](C)CO)C(=O)c2ccccc2-c2ccccc2CO[C@H]1CN(C)C(=O)CCN(C)C -7.53% [at 0.5 µM], CO[C@H]1O[C@H](CO)[C@@H](OC(=O)Nc2cccc(F)c2)[C@H](OC(=O)Nc2ccc3c(c2)OCO3)[C@H]1OC(=O)Nc1ccc2c(c1)OCO2 8.7%, C[C@H](CO)N1C[C@H](C)[C@@H](CN(C)CC2CCCCC2)Oc2ccc(NC(=O)Cc3cn(C)c4ccccc34)cc2CC1=O 22.1% [at 1.95 µM]
